Screening data from PubChem.
An excerpt weighted towards active compounds, which were near 19% of everything screened.
DT40 TDP1 no CPT – qHTS for Inhibitors of human tyrosyl-DNA phosphodiesterase 1 (TDP1): qHTS in cells in absence of CPT. Potency, µM (series often up to 46.2 µM), usual class: inhibitors. DT40 Tdp1-/- hTDP1 cells, no CPT, ATP luminescence, 48 h. hit rate 15% among 420,000; also: nearly all actives have a fitted effect of over 55% in size
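Growth kinetics read by CellTiter-Glo luminescence after ≥48 hr at 37 °C. Cells: DT40 Tdp1-/- stably carrying human TDP1, 400 per well, compound exposure in the absence of CPT (DMSO vehicle).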
SW480 rereplic – A quantitative high throughput screen for small molecules that induce DNA re-replication in SW480 colon adenocarcinoma cells. SW480 DNA re-replication, Hoechst DNA content imaging, 48 h. Potency, µM (series often up to 46.1 µM), usual class: activators. hit rate 1.8% among 340,000. AID 624297, 2012; also: nearly all actives have a fitted effect of over 55% in size
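Readout is total intensity of Hoechst-stained nuclei, excited at 405 nm and collected at 500-530 nm. Compound treatment lasted 48 hr at 37 C in 5% CO2 before staining.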
IL-1B inflam inh – qHTS for Inhibitors of Inflammasome Signaling: IL-1-beta AlphaLISA Primary Screen. AID 743279, 2014. activity change, % at 57.5 µM. hit rate 4.7% among 360,000. THP-1 LPS/ATP IL-1B secretion, AlphaLISA, 16 h; active compounds read low; in the data active = activity change below about -50%; inconclusive = mostly about -30% to -49%
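THP-1 cells pretreated 1 hr with compounds (up to 57.5 uM final), then stimulated with LPS (250 ng/mL final) plus ATP (1.25 mM final); secreted IL-1B measured by AlphaLISA after 16 hr, decreased signal indicating inhibition.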
TDP1 cell CPT – qHTS for Inhibitors of human tyrosyl-DNA phosphodiesterase 1 (TDP1): qHTS in cells in presence of CPT; chicken DT40 Tdp1-/-;hTDP1 cells + 20 nM CPT, ATP luminescence, 48 h; Potency, µM (titrated, usually from 46.2 µM), most hits filed as inhibitors; hit rate 12% among 420,000; also: nearly all actives have a fitted effect of over 55% in size
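Chicken DT40 Tdp1-/- cells stably complemented with human TDP1 were seeded at 400 cells/well in medium containing 20 nM camptothecin, exposed to pin-transferred compounds, and grown at 37 °C for at least 48 hr. Viability was read as ATP luminescence.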
MCF10A rerep – A quantitative high throughput screen for small molecules that induce DNA re-replication in MCF 10a normal breast cells; MCF 10A DNA re-replication, Hoechst nuclear intensity, 48 h; AID 624296, 2012; hit rate 2.9% among 350,000; Potency, µM (highest dose often 46.1 µM), actives largely listed as activators; also: nearly all actives have a fitted effect of over 50% in size
Chronic BCR inh – qHTS Assay to Find Inhibitors of Chronic Active B-Cell Receptor Signaling. ABC-DLBCL IkBa-CBG/CBR reporter, luminescence ratio, 4 h. Potency, µM (doses to about 46.1 µM), actives largely listed as inhibitors. hit rate 0.05% among 340,000. AID 493014, 2011; active = well fitted inhibition curve with a large enough effect in the signal ratio, with a control signal flat, not every such curve was filed as active; inconclusive = small, poorly fitted or top-dose-only effect, or effect the other way, or a change in a side signal; the % refers to the signal ratio
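Doxycycline induced both beetle luciferases in TMD8 lymphoma cells; IKK-driven degradation limits the IkappaBalpha-fused green signal, while red luminescence normalises for cell number and nonspecific effects. Compounds tested up to 46 uM, 4 hrs.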
Numbers stand for hits; – = inactive; ? = inconclusive; · = no result shown; [ ] = dose if it differs, or a comment. Unless noted, calls follow the shape of the dose curve; as a rule, active = well fitted curve in the direction sought with a large enough effect; inconclusive = small, poorly fitted or top-dose-only effect, or another doubt; inactive = no such curve, though single readings can be large; an effect the other way counts as inactive or inconclusive.

SMILES | DT40 TDP1 no CPT | SW480 rereplic | IL-1B inflam inh | TDP1 cell CPT | MCF10A rerep | Chronic BCR inh
CCC(=O)Nc1ccc(S(=O)(=O)Nc2cccc(C)c2)cc1OC | 11.6µM | – | – | ? | ? | –
Cc1cccc(NC(=O)CSc2nc(C3CCCC3)nc3c2c(=O)n(C)c(=O)n3C)c1C | – | · | · | – | · | ·
O=C1Nc2ccccc2SC1c1ccccc1Cl (configuration not stated) | – | ? | – | – | – | ·
CCn1c(C(=O)N2CCC(C(=O)N3CCN(c4ccc(OC)cc4)CC3)CC2)cc2sccc21 | 13µM | · | · | 9.2µM | · | ·
CCc1cccc(-n2c(=O)c3cccnc3n2CC(=O)Nc2c(C)cc(C)cc2C)c1 | 23µM | · | · | ? | · | ·
COC(=O)c1sc(NC(=O)OCc2ccccc2)nc1CCNC(=O)OC(C)(C)C | ? | · | – | ? | · | ·
Cc1oc2ccc(O)c(CN3CCN(C)CC3)c2c1C(=O)Nc1ccccc1 | – | · | · | – | · | ·
CCc1c(C2(O)CCCCC2)[nH]c2c(C(=O)OC)cc(Cl)cc12 | ? | – | – | ? | ? | ?
COc1ccc(C(C(=O)NCc2ccccc2)N(Cc2ccco2)C(=O)c2snc(C(N)=O)c2N)cc1 (configuration not stated) | ? | – | – | ? | – | –
Cc1ccc(NC(=O)C(=O)NCC(c2ccc3c(c2)OCO3)N2CCN(C)CC2)cc1C (configuration not stated) | ? | · | · | 16µM | · | ·
[O-][N+](=C(c1ccccc1)c1ccccc1)c1ccccc1 | ? | – | – | ? | ? | ·
CCOC(=O)c1ccc(NC(=O)c2nc[nH]c2C(=O)NCCCCCNC(=O)OC(C)(C)C)cc1 | 18.4µM | – | – | ? | – | –
COC(=O)CS(=O)(=O)c1nnc([C@H](Cc2ccccc2)NC(=O)OC(C)(C)C)o1 | 1.6µM | ? | -102 | 1.5µM | 13µM | ?
COc1cc(C(=O)Nc2c(C(=O)Nc3ccccc3F)oc3ccccc23)cc(OC)c1OC | 4.1µM | · | · | 5.2µM | · | ·
COc1ccccc1C(c1nnnn1Cc1ccccc1)N1CCN(C2CCCC2)CC1 (configuration not stated) | ? | – | – | ? | ? | –
O=C(OCc1ccccc1)N1CCC2CC1c1cc(N3CCCCC3)ccc12 (configuration not stated) | ? | – | – | ? | – | ·
COc1ccc2nc(C)cc(SCC(=O)N/N=C/c3cccc4ccccc34)c2c1 | 13µM | 4.6µM | -56 | 7.1µM | 3.7µM | ?
CC(=O)Oc1ccc(C(=O)NC(C)CCc2ccccc2)cc1 (configuration not stated) | – | – | – | – | – | –
O=C(CN1CCC(Cc2ccccc2)CC1)NCCc1ccc(F)cc1 | – | ? | -69 | – | ? | ?
CS(=O)(=O)N1CCCC(C(=O)Nc2ccc3c(c2)OCCO3)C1 (configuration not stated) | – | – | – | – | – | –
CC1(C(=O)Nc2cccc(C#N)c2)CCN1C(=O)C/C=C/c1ccccc1 (configuration not stated) | ? | · | – | ? | · | ·
COc1ccc(/C=C/C(=O)OCC(=O)NC2CCCCC2C)c(OC)c1 (configuration not stated) | – | – | – | – | – | –
O=C(Nc1ccc(Br)cc1)c1ccc(F)c(S(=O)(=O)N2CCc3ccccc32)c1 | 21µM | · | · | 23µM | · | ?
CC1CCC(N2CCN(c3ccc([N+](=O)[O-])cc3)CC2)CC1 (configuration not stated) | ? | – | – | ? | – | –
CCC1CCCCN1C(=O)c1cc(COc2ccc(-n3cncn3)cc2)on1 (configuration not stated) | 16µM | – | – | 18µM | – | –
SMILES | DT40 TDP1 no CPT | SW480 rereplic | IL-1B inflam inh | TDP1 cell CPT | MCF10A rerep | Chronic BCR inh
Cc1cccc(-c2nc3c4c(-c5ccccc5)c(-c5ccccc5)oc4ncn3n2)c1 | – | · | · | – | · | ·
COc1cc(OC)c2c(c1C(CCN1CCOCC1)c1ccc(N(C)C)cc1)OC(=O)CC2c1ccc(N(C)C)cc1 (configuration not stated) | ? | –[9.22 µM] | – | 16.4µM | ? | –
Cc1ccc(N2C(=O)C(CC(=O)Nc3ccc(F)cc3)N(Cc3ccc4c(c3)OCO4)C2=O)cc1 (configuration not stated) | 16.4µM | · | · | ? | · | ·
Cc1cc(SCC(=O)N/N=C/c2ccc(O)c(O)c2)c(C)cc1Br | 16µM | –[9.22 µM] | – | 21µM | ? | ?
Cc1nc2c3cccnc3nn2c(C)c1CCC(=O)NCc1ccccc1 | – | · | · | – | · | ·
COc1ccc(CCn2c(=N)c(C(=O)NCc3ccco3)cc3c(=O)n4ccccc4nc32)cc1OC | 6.51µM | – | ? | 7.31µM | – | ·
Cc1ccsc1C(=O)N1CCCC(N(C)Cc2ccccc2)C1 (configuration not stated) | – | – | – | – | – | –
Nc1nn(-c2ccccc2)c2ccc([N+](=O)[O-])cc12 | ? | – | ? | – | – | ?
COc1ccc(C(=O)/C=C/c2ccc(OC)c(Cn3nnc4ccccc43)c2)cc1 | 21µM | · | ? | 18µM | 16µM | ?
CC1Sc2ccc(S(=O)(=O)N3CCN(c4ccccc4)CC3)cc2NC1=O (configuration not stated) | ? | – | – | ? | ? | ?
CCc1nc2c(OCc3cccc(OC)c3)cccn2c1N(C)C(=O)c1ccccc1F | ? | · | – | ? | · | ·
Cc1cccc(NC(=O)COc2coc(CN3CCN(c4ccccc4)CC3)cc2=O)c1C | ? | – | – | ? | – | –
COC(=O)c1cnn(-c2ccccc2)c1/C=N/NC(=S)Nc1ccc(Cl)cc1 | ? | – | – | – | – | –
COc1ccc(CCn2c(-c3ccco3)nc3ccccc3c2=O)cc1OC | 2.6µM | – | -54 | 2.6µM | ? | –
Nc1nc2ccc(Cl)cc2cc1C(=O)NCCc1c[nH]c2ccccc12 | ? | · | – | 8.2µM | · | ·
Clc1cccc(CN2CCC3CC2c2cc(N4CCCCC4)ccc23)c1 (configuration not stated) | ? | – | – | – | ? | ·
COc1ccc2cc(C#N)c(SCC(=O)Nc3nonc3C)nc2c1 | ? | ? | – | – | – | –
